Assay outcomes deposited in PubChem BioAssay by National Center for Advancing Translational Sciences (NCATS).
p53 reactivator = qHTS assay for re-activators of p53 using a Luc reporter | AID 504706, 2011 | actives 0.063% (n = 320,000) | Potency, µM (doses to about 92.2 µM), for inactives: at the top dose activity change, positive = activation, actives largely listed as activators | H1299 p53-A138V BP100-luciferase reporter, luminescence, 24 h; further: % of control where 0% means no effect; nearly all actives have a fitted effect of over 45% in size
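H1299 (p53-null), stable ts p53-A138V + BP100-Luc; 1000 cells/well, Opti-MEM/10% FBS; cpd 4 pt, 1:5; 24 h, 37 deg C, 5% CO2; detection reagent 10 min RT; luminescence.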
NPC1 prom act = qHTS Assay for NPC1 Promoter Activators | AID 485313, 2010 | actives 2.4% (n = 320,000) | Potency, µM (doses to about 9.22 µM), for the others: at the top dose activation, hits mostly activators | Huh7 NPC1 promoter luciferase reporter, 24 h; further: % of control where 0% means no effect; nearly all actives have a fitted effect of over 60% in size
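Luminescence read-out of NPC1 promoter-driven luciferase in stably transfected Huh7 cells; compounds delivered in DMSO and left 24 h at 37C, 5% CO2, qHTS titration format.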
FLuc counter = qHTS profiling assay for firefly luciferase inhibitor/activator using purifed enzyme and Km concentrations of substrates (counterscreen for miR-21 project). Luciferin 4-monooxygenase (Photinus pyralis), P08659. purified FLuc, Km substrates, luminescence inhibition. Potency, µM (titrated, usually from 57.5 µM), without a hit: at the highest dose activity change, negative = inhibition, hits mostly inhibitors. actives 6.9% (n = 360,000);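 further: plate controls were vehicle for no effect and reference inhibitor for full effect; nearly all actives have a fitted effect of over 55% in size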
Target sequence (P08659 whole entry, looked up): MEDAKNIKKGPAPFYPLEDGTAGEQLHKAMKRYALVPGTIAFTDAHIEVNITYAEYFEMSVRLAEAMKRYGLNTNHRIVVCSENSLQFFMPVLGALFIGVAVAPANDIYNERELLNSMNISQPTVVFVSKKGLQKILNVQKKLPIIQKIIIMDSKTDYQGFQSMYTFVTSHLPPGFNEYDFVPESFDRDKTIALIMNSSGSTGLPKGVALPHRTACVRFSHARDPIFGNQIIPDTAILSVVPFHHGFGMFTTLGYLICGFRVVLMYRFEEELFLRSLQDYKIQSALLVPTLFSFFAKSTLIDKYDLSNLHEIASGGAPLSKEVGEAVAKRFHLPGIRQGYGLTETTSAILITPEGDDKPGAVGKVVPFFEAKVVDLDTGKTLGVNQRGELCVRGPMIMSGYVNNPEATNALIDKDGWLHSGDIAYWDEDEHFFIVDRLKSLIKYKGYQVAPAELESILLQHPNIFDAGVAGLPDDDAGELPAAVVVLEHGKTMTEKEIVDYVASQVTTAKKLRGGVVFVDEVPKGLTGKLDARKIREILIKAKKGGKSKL
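Purified P. pyralis luciferase, 10 nM final, with Km-level 10 uM D-luciferin and 10 uM ATP in 50 mM Tris acetate pH 7.5, 10 mM Mg acetate, 0.01% Tween-20, 0.05% BSA; 6-point qHTS titration about 60 µM downward; luminescence read.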
Rab9 promoter act = qHTS Assay for Rab9 Promoter Activators | Huh7 Rab9 promoter-luciferase reporter, luminescence, 24 h | actives 2.8% (n = 320,000) | Potency, µM (titrated, usually from 9.22 µM), for inactives: top-dose activation, negative = inhibition, hits mostly activators; further: % of control where 0% means no effect; nearly all actives have a fitted effect of over 60% in size
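Rab9 promoter-driven luciferase in stably transfected Huh7 cells; 1500 cells/well rested 2 h, exposed to compound in DMSO for 24 h at 37 °C, 5% CO2. Luminescence read 10 min after adding luciferase reagent at ambient temperature.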
SMN2 splice up = qHTS Assay for Enhancers of SMN2 Splice Variant Expression. AID 1458, 2008. HEK293 SMN2-luciferase splicing reporter, luminescence, 30-36 h. actives 2.8% (n = 210,000). Potency, µM (highest dose often 46.1 µM), for inactives: at the highest dose activity change, positive = activation, hits mostly activators; further: % of control where 0% means no effect; nearly all actives have a fitted effect of over 55% in size
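HEK293 cells carry an SMN2 […]–luciferase reporter in which exon 7 inclusion puts luciferase in frame. Cells were plated 10-12 h before compound addition, then incubated 30-36 h at 37C. ONE-Glo luminescence was read; sodium butyrate at 4.5 mM final served as control.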
ELG1 genotox = qHTS screen for small molecules that induce genotoxicity in human embryonic kidney (HEK293T) cells expressing luciferase-tagged ELG1; HEK293T ELG1-luciferase reporter, luminescence, 16 h; AID 504466, 2011; Potency, µM (top dose mostly 46 µM), for the others: at the highest dose activity change, positive = activation, hits mostly activators; actives 1.3% (n = 330,000); further: % of control where 0% means no effect; nearly all actives have a fitted effect of over 60% in size
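Reporter readout depends on ELG1 protein level, which increases with genetic stress. After 16 hr compound exposure at 37 °C, luciferase activity was quantified using ONE-Glo.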
* = called active by the depositor; ? = inconclusive; · = no result shown; [ ] = remark or other dose. Sampled rows, rich in hits. Any-hit rate of the full collection: about 7.4%. The call rests on the fitted dose curve; in most records, active means well fitted curve in the direction sought with a large enough effect; inconclusive means small, poorly fitted or top-dose-only effect, or another doubt; inactive means no such curve, though single readings can be large; an effect the other way counts as inactive or inconclusive. Potency means the concentration at half of the fitted maximal effect.

SMILES | p53 reactivator | NPC1 prom act | FLuc counter | Rab9 promoter act | SMN2 splice up | ELG1 genotox
CCOC(=O)c1ccc2ncc(-c3ccccc3)nc2c1 | ? | 3.16µM* | 5.36µM* | 3.55µM* | 178.7% | 10.3µM*
O=c1[nH]c(-c2ccco2)nc2sc3c(c12)CCCC3 | ? | 2µM* | 3.01µM* | 1.58µM* | 1µM* | 9.2µM*
Cc1ccc(NC(=O)C(=O)NCCCN2CCCC2=O)cc1 | 0.7% | 2.24µM* | 12µM* | 1.41µM* | · | 2.06µM*
COc1ccc(CNC(=O)c2cc(-c3cccs3)on2)cc1 | 27.8% | 8.7% | -17.5% | 5.9% | -35.3% | 2.4%
O=C(OCc1nc2ccccc2s1)c1ccco1 | ? | 9.8% | 6.75µM* | -1.8% | 20.0% | ?
CCOC(=O)c1sc(NC(=O)CCN2C(=O)C3CCCCC3C2=O)cc1C (centres undefined) | -2.6% | -3.7% | 5.1% | -0.9% | · | -0.7%
Cc1ccc2oc(-c3ccc(NC(=O)CC(C)C)cc3)nc2c1 | -0.1% | 0.282µM* | 0.757µM* | ? | ? | 2.31µM*
COc1ccccc1/C=C/C=C1\Oc2c(ccc(O)c2CN(C)C)C1=O | 1.3% | 2.2% | 3.01µM* | 1.8% | · | 1.6%
C/C(=C\C(=S)Nc1ccccc1)Nc1ccccc1 | 16.1% | 0.5% | 3.79µM* | -4.0% | 15.3% | 1.4%
COCCN(CCOC)C(=O)c1cc2sc3ccccc3c2s1 | 2.1% | -2.1% | -16.4% | 8.6% | -18.4% | 7.0%
CC1CCCC(NC(=O)c2ccc3c(c2)OCCO3)C1C (centres undefined) | ? | 3.98µM* | 13.5µM* | 1.58µM* | · | ?
c1ccc(Nc2cccc(Nc3ccccc3)n2)cc1 | 25.3% | 16.9% | 19µM* | ? | -22.3% | ?
Cc1ccc(Cl)cc1NC(=O)Cn1c(=O)n(Cc2ccccc2)c(=O)c2oc3ccccc3c21 | · | · | 5.6% | · | · | ·
COc1ccc(-n2nc([N+](=O)[O-])c(=NCc3cccnc3)n2O)cc1 | ? | 3.55µM* | ? | 2.82µM* | 25.6% | ?
O=C(O)c1cccc(N2C(=O)c3ccc(C(=O)c4cccc([N+](=O)[O-])c4)cc3C2=O)c1 | 0.6% | 17.2% | 1.2% | -5.8% | · | -1.5%
O=S(=O)(c1cccs1)N1CCCc2cccc(O)c21 | ? | 7.5% | 19µM* | 3.55µM* | 9.2% | 4.8%
CCCc1ccc2oc(C(=O)N3CCCC3)c(C)c2c1 | ? | 22.6% | 21.3µM* | ? | · | ?
O=C(CNC(=O)COc1ccccc1)NCCN1CCOCC1 | 7.3% | -1.6% | 3.4% | 1.1% | · | 3.4%
COC(=O)c1cc(-c2ccc(OC)cc2F)nc2nc(SC)[nH]c(=O)c12 | 1.1% | 2.6% | 15.1µM* | 1.9% | · | 0.2%
O=C(COc1ccc(Cl)cc1Cl)NC(=S)N1CCCc2ccccc21 | 27.6% | -26.2% | 26.9µM* | 3.7% | -28.8% | 2.7%
Cc1ccc(S(=O)(=O)CC(=O)Nc2nc3ccccc3s2)cc1 | 0.9% | -6.3% | -7.0% | 2.4% | · | -1.0%
CC(C)c1ccc(NC(=O)c2cnc3sc(N4CCOCC4)nn3c2=O)cc1 | · | · | 1.9µM* | · | · | ·
COc1ccc(-c2cc3c(=O)n(CC(=O)NCCCN4CCC(N5CCCCC5)CC4)ncn3n2)cc1 | 18.7% | ? | 10.7µM* | 22.2% | · | 9.1%
COc1cc(OC)c(NC(=O)c2cccc(F)c2)cc1Cl | -6.5% | 0.8% | -15.1% | 1.5% | 9.1% | -3.6%
CCCCOc1ccc(C(=O)NCCc2cccs2)cc1 | 11.3% | 3.98µM* | 7.57µM* | 1.78µM* | 12.6µM* | ?
SMILES | p53 reactivator | NPC1 prom act | FLuc counter | Rab9 promoter act | SMN2 splice up | ELG1 genotox
O=C(CCc1nc2ccccc2s1)OCC(=O)c1ccccc1 | ? | 14.1% | 19µM* | 22.1% | 18.3% | 13.3%
Cc1ccc(NC(=O)c2cccs2)cc1 | ? | 2.51µM* | 12µM* | 2.51µM* | ? | 13µM*
CC(=O)N1CCOc2cc(S(=O)(=O)Nc3cccc(C(F)(F)F)c3)c(Cl)cc21 | · | -3.1% | -1.0% | -3.3% | · | ·
C/C(CC(=O)Nc1ccc(N(C)C)cc1)=N\NC(=O)c1ccc([N+](=O)[O-])cc1Cl | 2.8% | -3.8% | -2.2% | 10.6% | 9.1% | -2.5%
COc1ccc2[nH]c(C(=O)Nc3cccc(C)n3)cc2c1 | 13.4% | 0.631µM* | 1.2µM* | 0.501µM* | · | ?
CCOc1ccc(NC(=O)CCc2c(C)nc3c(c(C)nn3-c3ccccc3)c2C)cc1 | · | · | -4.0% | · | 1.3% | ·
CCOC(=O)c1cc2c(nc1N)CC(C)(CC)OC2 (centres undefined) | 21.8% | ? | ? | 3.16µM* | ? | 13µM*
CCSc1ncnc2c1sc1nc3c(cc12)COC(C)(C)C3 | 40.0% | 3.55µM* | 2.69µM* | 2.82µM* | 12.6µM* | ?
CCOC(=O)c1ccc(CNC(=O)c2cc(COc3ccccc3SC)on2)o1 | 20.5% | 2.51µM* | 8.49µM* | ? | · | ?
O=C(O)c1ccccc1-c1csc(-c2ccccc2)n1 | 8.7% | ? | 15.1µM* | 3.98µM* | ? | ?
COC(=O)c1ccc2c(c1)sc(=NC(=O)c1ccc(S(=O)(=O)N3CCCCC3)cc1)n2C | · | · | -1.4% | · | · | ·
O=C(COC(=O)c1cccc(-n2cnnn2)c1)c1ccccc1 | 7.6% | 15.5% | ? | 27.8% | · | 19.1%
Cc1ccc(C)c(CN2C(=O)c3ccccc3S(=O)(=O)c3ccc(C(=O)N4CCc5ccccc54)cc32)c1 | · | · | -3.9% | · | -2.5% | ·
COc1ccc(/C=N/NC(=O)c2ccc(Br)cc2)c(OC)c1 | 6.1% | -3.3% | 15.1µM* | -2.2% | 29.3% | 6.8%
CCn1cnc2cc(NCc3cccs3)ccc21 | 1.9% | ? | ? | 26.1% | ? | ?
Cc1ccc(C(=O)O[C@H](C(=O)O)[C@@H](OC(=O)c2ccc(C)cc2)C(=O)O)cc1 (tested in a mixture with another compound) | · | 1.5%[46.1 µM] | · | 0.6%[46.1 µM] | 1.1% | ·
NC(=O)c1ccccc1OCc1nc2ccccc2s1 | ? | ? | 3.01µM* | ? | · | ?
Cc1ccc(NC(=S)N2CCSC2c2cccs2)cc1 (centres undefined) | 23.6% | 2.5% | 15.1µM* | -0.1% | -10.5% | 10.6%
CCc1nn2c(=O)cc(COC(=O)c3cccc(NC(=O)COc4ccccc4)c3)nc2s1 | · | · | 5.6% | · | · | ·
CCn1c(=NC(=O)c2ccc(S(=O)(=O)N3CCCCC3)cc2)sc2cccc(OC)c21 | · | · | 1.7% | · | ? | ·
